SMN2 splice enh: qHTS Assay for Enhancers of SMN2 Splice Variant Expression | HEK293 SMN2-luciferase splicing reporter, luminescence, 30-36 h | Potency, µM (series often up to 46.1 µM), for the others: top-dose activity change, positive = activation, actives largely listed as activators | 2.8% of 210,000 active | AID 1458, 2008; further: % of control where 0% means no effect; nearly all actives have a fitted effect of over 55% in size
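HEK293 cells carry an SMN2 […]–luciferase reporter in which exon 7 inclusion puts luciferase in frame. Cells were plated 10-12 h before compound addition, then incubated 30-36 h at 37C. ONE-Glo luminescence was read; sodium butyrate at 4.5 mM final served as control.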
FLuc modulator: qHTS profiling assay for firefly luciferase inhibitor/activator using purifed enzyme and Km concentrations of substrates (counterscreen for miR-21 project); AID 588342, 2011; 6.9% of 360,000 active; Luciferin 4-monooxygenase (Photinus pyralis), P08659; Potency, µM (titrated, usually from 57.5 µM), without a hit: at the highest dose activity change, negative = inhibition, usual class: inhibitors; purified FLuc, Km substrates, luminescence inhibition;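 further: plate controls were vehicle for no effect and reference inhibitor for full effect; nearly all actives have a fitted effect of over 55% in size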
Target sequence (P08659 whole entry, looked up): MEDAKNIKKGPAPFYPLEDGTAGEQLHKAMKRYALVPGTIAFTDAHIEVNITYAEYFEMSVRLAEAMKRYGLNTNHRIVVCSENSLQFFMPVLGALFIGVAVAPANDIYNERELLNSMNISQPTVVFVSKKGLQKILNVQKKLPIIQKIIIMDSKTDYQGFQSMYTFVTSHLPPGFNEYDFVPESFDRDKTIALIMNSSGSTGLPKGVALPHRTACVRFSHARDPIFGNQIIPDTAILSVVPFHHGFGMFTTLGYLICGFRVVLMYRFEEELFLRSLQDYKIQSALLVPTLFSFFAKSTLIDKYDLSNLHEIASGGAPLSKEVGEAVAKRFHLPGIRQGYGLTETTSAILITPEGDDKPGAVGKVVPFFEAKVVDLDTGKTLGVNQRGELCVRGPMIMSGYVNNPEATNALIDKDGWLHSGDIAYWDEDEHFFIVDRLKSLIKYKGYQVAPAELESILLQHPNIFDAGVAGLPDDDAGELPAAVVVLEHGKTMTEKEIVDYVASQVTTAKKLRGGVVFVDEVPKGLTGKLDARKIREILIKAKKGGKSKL
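Purified P. pyralis luciferase (10nM final) with 10uM D-luciferin and 10uM ATP (Km levels) in 50mM Tris acetate pH 7.5, 10mM Mg acetate, 0.01% Tween-20, 0.05% BSA; qHTS 6-point titration, ~60 µM downward; luminescence read.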
ELG1 genotoxic: qHTS screen for small molecules that induce genotoxicity in human embryonic kidney (HEK293T) cells expressing luciferase-tagged ELG1; HEK293T ELG1-luciferase reporter, luminescence, 16 h; Potency, µM (highest dose often 46 µM), for the others: at the top dose activity change, positive = activation, usual class: activators; 1.3% of 330,000 active; AID 504466, 2011; further: % of control where 0% means no effect; nearly all actives have a fitted effect of over 60% in size
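Step 1: seed 2,000 HEK293T ELG1-luciferase cells per well. Step 2: add compound or DMSO, incubate 16 hr at 37 °C. Step 3: ONE-Glo, 30 min at room temperature, read luminescence.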
NPC1 prom act: qHTS Assay for NPC1 Promoter Activators; Huh7 NPC1 promoter luciferase reporter, 24 h; AID 485313, 2010; Potency, µM (series often up to 9.22 µM), without a hit: top-dose activation, usual class: activators; 2.4% of 320,000 active; further: % of control where 0% means no effect; nearly all actives have a fitted effect of over 60% in size
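Luciferase expression driven by the NPC1 promoter was measured in stably transfected Huh7 cells after a 24 h compound incubation, using a luciferase reagent and a luminescence read.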
Rab9 prom act: qHTS Assay for Rab9 Promoter Activators. Huh7 Rab9 promoter-luciferase reporter, luminescence, 24 h. Potency, µM (doses to about 9.22 µM), without a hit: at the top dose activation, negative = inhibition, usual class: activators. 2.8% of 320,000 active. AID 485297, 2010; further: % of control where 0% means no effect; nearly all actives have a fitted effect of over 60% in size
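Huh7 reporter line, Rab9 promoter upstream of luciferase. Compound exposure 24 h at 37 °C in reduced-serum medium with 10% FBS. Read-out: luminescence.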
Starred values were filed as active, the others as inactive; ? = inconclusive; / = no result given; [ ] = another dose, or the depositor's remark. This is a sample that favours compounds with a hit; in the whole collection about 7.5% have one here. The call rests on the fitted dose curve; in most records, active means well fitted curve in the direction sought with a large enough effect; inconclusive means small, poorly fitted or top-dose-only effect, or another doubt; inactive means no such curve, though single readings can be large; an effect the other way counts as inactive or inconclusive. Potency means the concentration at half of the fitted maximal effect.

SMILES | SMN2 splice enh | FLuc modulator | ELG1 genotoxic | NPC1 prom act | Rab9 prom act
Cc1ccc(-c2cc(C(=O)O)c3cc(Br)ccc3n2)s1 | / | 2.4µM* | 6% | ? | 22%
O=C(c1cc(-c2ccc(Br)cc2)nc2ccccc12)N1CCC1 | / | 17µM* | -9% | -1% | -7%
COc1ccc(NC(=O)N/C=C/c2ccco2)cc1 | 18% | ? | -1% | 2% | 2%
CC(=O)O[C@@H]1C[C@H]2C(C)(C)C(=O)C=C[C@]2(C)[C@H]2CC[C@@]3(C)[C@H](c4ccoc4)OC(=O)[C@H]4O[C@]43[C@@]21C | -90% | 8% | -7% | -1% | -10%
COc1ccc(NC(=O)c2cccc(-n3cnnn3)c2)cc1 | / | -13% | 6% | -1% | -17%
C=CCc1cccc2cc(C(=O)Nc3cccc(C(=O)O)c3)c(=O)oc12 | / | 12µM* | 9% | ? | ?
Cc1c(OCC(=O)N[C@H](C(=O)O)c2ccccc2)ccc2c3c(c(=O)oc12)CCCC3 | / | ? | 1% | 0% | -5%
CC(=O)N1CC=CC1(C)C(=O)NCc1cc(F)cc(C(F)(F)F)c1 (configuration not stated) | -6% | 3% | 1% | 5% | -1%
O=C(Nc1ccccn1)c1ccc(Cl)s1 | / | ? | ? | 2.2µM* | 4µM*
Cc1ccc(-n2nnc(-c3cc4ccccc4n3C)n2)cc1 | / | 0.85µM* | ? | 2.8µM* | 1.6µM*
CC(/C=C/c1ccco1)=N\NC(=O)c1cc(C)[nH]n1 | 15% | -2% | 13% | 4% | -4%
COC(=O)c1sccc1N/N=C/c1ccc(OC)c(OC)c1OC | 14µM* | 15µM* | ? | ? | ?
Cc1ccccc1NC(=O)Nc1ccc2c(c1)OCO2 | / | ? | ? | ? | 2.8µM*
O=C(Nc1ccccc1Cl)OC1CCCCC1 | / | 24µM* | 4% | -1% | 11%
CC(=O)c1cccc(NC(=O)N2CCC(c3ccc(C)cc3)C2)c1 (configuration not stated) | / | 17µM* | 3% | ? | 15%
COc1ccccc1C(=O)Nc1ccc(-c2nc3ccccc3s2)c(C)c1 | / | 3.8µM* | / | / | /
CC(C)Oc1ccc(/C=C(/NC(=O)c2ccccc2)C(=O)NCCC(=O)O)cc1 | / | -7% | -4% | -9% | -3%
O=C(c1cc2ccccc2c(=O)o1)N1CCCCCC1 | 2% | 24µM* | 15% | 1% | 13%
CCN1CCc2nc3sc(C(=O)N4CCc5ccccc5C4)c(N)c3cc2C1 | / | ? | -6% | -7% | 0%
COc1ccc2nc(NC(=O)c3ccccc3F)sc2c1 | / | 0.34µM* | ? | 0.45µM* | 0.32µM*
Fc1ccc(Cn2ccc(-c3cnc(-c4ccccc4)s3)n2)cc1 | -27% | 11µM* | ? | ? | 3.2µM*
Clc1ccccc1-c1nnc(-c2cccs2)o1 | 11µM* | 9.5µM* | ? | 2.2µM* | 1.3µM*
COc1ccc2cc(C(=O)N3CCc4ccccc43)[nH]c2c1 | / | 0.95µM* | ? | ? | 4µM*
O=C(NC1CCCC1)c1ccc(CSc2nc3cccnc3n2Cc2cccc(F)c2)cc1 | / | -3% | / | / | /
CCCCC(=O)Nc1cccc(-c2cn3ccsc3n2)c1 | 8% | 15µM* | 5% | 26% | 27%
SMILES | SMN2 splice enh | FLuc modulator | ELG1 genotoxic | NPC1 prom act | Rab9 prom act
CCOC(=O)Nc1ccc(C(=O)Oc2ccccc2)c(O)c1 | 8% | 15µM* | 16% | 19% | ?
COCCn1c(C)cc(C(=O)COC(=O)c2ccc[nH]c2=O)c1C | -9% | 3µM* | ? | ? | ?
Cc1ccc(OCC(=O)Nc2cccc(C(=O)OCc3cc(=O)n4nc(C)sc4n3)c2)cc1 | / | 9.5µM* | / | / | /
C=CCOc1ccc(C=Nc2ccc(OC)cc2)c(O)c1 | / | 8.5µM* | 1% | 0% | -11%
Cc1ccc(Oc2nc(-c3ccccc3)ncc2S(=O)(=O)c2ccc(C)cc2)cc1 | -1% | 3% | 0% | 0% | -1%
COc1cccc(-c2nccc(-n3ccnc3)n2)c1 | 13µM* | / | / | / | /
O=C(CCSCc1ccccc1F)NCc1cccnc1 | -15% | -4% | -7% | -2% | -1%
O=C(Nc1ccc(OCc2ccccc2)cc1)Nc1ccccc1C(=O)NCCCN1CCOCC1 | / | 19µM* | 6% | 1% | 5%
Cc1ccc(C)c(C(=O)COC(=O)c2cccc(N3C(=O)c4c(C)nc5ccccc5c4C3=O)c2)c1 | -10% | 1.5µM* | 14% | ? | ?
O=C(N/N=C/c1c(Cl)cccc1Cl)c1cccc(F)c1 | -3% | -7% | 17% | 12% | 24%
CC(C)c1c(C(=O)N/N=C/c2ccsc2)nnn1-c1nonc1N | / | 21µM* | 4% | -8% | -1%
Cc1ccc(-c2cc(N)n(-c3ccc(C)cc3)n2)cc1 | ? | 13µM* | ? | 2.5µM* | 3.5µM*
COC(=O)CC(N)c1ccc(Br)cc1 (configuration not stated) | -3% | -2% | 0% | -3% | -11%
COc1cccc(-c2cc(NCc3cccs3)ncn2)c1 | 8.9µM* | / | / | / | /
Cc1ccccc1NC(=O)Cc1nc(COC(=O)c2ccc([N+](=O)[O-])cc2)cs1 | / | 11% | 2% | 3% | -5%
Cc1csc(NC(=O)c2cccn2C)n1 | 16µM* | 8.5µM* | ? | 3.5µM* | 2.2µM*
O=C(CCc1nnc(CCc2ccccc2)o1)N1CCCCC1CCn1cccn1 (configuration not stated) | -10% | -12% | 0% | -4% | 3%
Cc1ccc(OC(=S)Nc2ccc(O)cc2)cc1 | 0% | 2% | -4% | -2% | 0%
CCNCc1ccc(OCc2ccccc2F)c(OC)c1 | 10% | -2% | 4% | -3% | 3%
Cc1ccc(Cl)cc1-n1ncc2c(NC3CCCCC3)ncnc21 | / | -3% | / | / | /
CCOC(=O)c1c(S(=O)(=O)N2CCC(C(=O)NCc3ccccc3Cl)CC2)c(C)n(C)c1C | / | 4% | / | / | /
O=C(CSc1nnc(SCc2ccc(Cl)cc2)s1)N1CCN(C(=O)c2ccco2)CC1 | -8% | 9.5µM* | -1% | 1% | -9%
O=C(N/N=C/c1cccc2ccccc12)c1cc2ccccc2o1 | / | ? | 0% | 0% | 1%
NS(=O)(=O)c1ccc(NC(=O)COC(=O)Cn2cnc3ccccc3c2=O)cc1 | / | / | 2% | / | /
O=c1oc(-c2cc3ccccc3o2)nc2sc3c(c12)CCCC3 | ? | 2.4µM* | 14% | ? | ?
COc1cccc(-c2noc(C3CCCN(C(=O)c4ccccc4OC)C3)n2)c1 (configuration not stated) | / | 21µM* | 10% | ? | 30%
Cc1csc(SCc2nnc(-c3ccc(Cl)cc3)o2)n1 | ? | 7.6µM* | 10µM* | 2.8µM* | 2.8µM*
Nc1nc(N2CCN(c3ccccn3)CC2)nc2ccccc12 | / | 11µM* | ? | ? | 3.5µM*
Oc1ccc(Cl)cc1-c1cc(-c2ccccc2Cl)[nH]n1 | ? | ? | 13% | -9% | -1%
S=C(NCCc1cccc(Cl)c1)NC1CCCCC1 | / | 19µM* | ? | 3.5µM* | 2.8µM*

From PubChem
